MsrA inhibitor: inhibitors of bovine MsrA; purified bovine MsrA, absorbance read-out; inhibition, % at 15.5 µM; actives 0.75% (n = 360,000); AID 651718; in the data active = inhibition above about 4.5%
rCAG RNA binder: binds r(CAG) RNA repeats. AID 651821. inhibition, % at 3 µM. r(CAG) RNA repeat, TO-PRO-1 dye displacement fluorescence. actives 1.3% (n = 370,000);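 active = inhibition above the plate cutoff, the mean of all test compounds on that plate plus 3 SD, cut at about 35% in these data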;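 note: higher means more dye released from RNA so lower well fluorescence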
bovine MsrA act: bovine methionine sulfoxide reductase A activation | purified bovine MsrA, absorbance read-out | activation, % at 10.6 µM | actives 0.3% (n = 360,000) | AID 602163; in the data active = activation above about 7.5%
sPLA2-III inh: Inhibits HGIII-sPLA2 liposome hydrolysis, primary screen. Q9NZ20. QFRET BODIPY PC-A2 liposome hydrolysis, fluorescence. inhibition, % at 12.2 µM. actives 0.56% (n = 370,000). AID 743126;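 active = inhibition above mean plus 3 SD of compounds lying within the high and low control bounds, cut at about 19% in these data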
Target sequence (Q9NZ20 whole entry, looked up): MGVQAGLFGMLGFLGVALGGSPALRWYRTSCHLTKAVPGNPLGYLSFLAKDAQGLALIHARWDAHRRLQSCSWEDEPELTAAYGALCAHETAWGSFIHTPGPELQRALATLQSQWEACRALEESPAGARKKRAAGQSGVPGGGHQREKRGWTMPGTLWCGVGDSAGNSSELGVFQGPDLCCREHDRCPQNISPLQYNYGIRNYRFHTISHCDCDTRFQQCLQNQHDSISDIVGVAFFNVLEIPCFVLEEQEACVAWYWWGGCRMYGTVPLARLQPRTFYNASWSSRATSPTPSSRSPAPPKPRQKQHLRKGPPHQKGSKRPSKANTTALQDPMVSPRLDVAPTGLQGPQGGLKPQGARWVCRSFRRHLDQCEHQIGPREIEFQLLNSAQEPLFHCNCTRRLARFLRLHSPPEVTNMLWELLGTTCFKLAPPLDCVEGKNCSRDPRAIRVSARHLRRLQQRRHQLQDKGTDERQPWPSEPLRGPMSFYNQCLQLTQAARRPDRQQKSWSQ
MsrA act confirm: bovine methionine sulfoxide reductase A activation confirmed; purified bovine MsrA, absorbance read-out; AID 602270; activation, % at 10.6 µM; actives 12% (n = 1,000); shares compounds with bovine MsrA act; in the data active = activation above about 4%;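 note: enzyme coupled to thioredoxin and thioredoxin reductase with NADPH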
Of the large screens only hits and unclear results are named; the others gave an inactive call (follow-up assays come after a bar, where shown). Rows were chosen to be rich in hits. Some 2.8% of all compounds tested hit in one or more screens of this group.

O=C1c2ccccc2-c2nc3ccccc3nc21	none
O=c1c2ccccc2sn1-c1ccc(F)cc1	bovine MsrA act 12 | MsrA act confirm 8.3
COc1ccc(O)c(/C=N/NC(=O)CCC(=O)Nc2ccc(F)cc2)c1	bovine MsrA act 7.9 | MsrA act confirm inactive
O=c1c2ccccc2sn1-c1ccc(Cl)cc1	none
Cc1cc(CN(C)C(=O)c2ccc(OC3CCN(CCc4ccccc4)CC3)cc2)on1	bovine MsrA act 11 | MsrA act confirm inactive
CCCc1cc(=O)oc2c(CN3CCN(C)CC3)c(O)c(Cl)cc12	bovine MsrA act 13 | MsrA act confirm inactive
Nn1cnnc1N/N=C/c1ccc(Cl)c([N+](=O)[O-])c1	bovine MsrA act 18 | MsrA act confirm inactive
CC(=O)Nc1ccc(OCC(=O)NCCc2ccccc2)cc1	bovine MsrA act 7.8 | MsrA act confirm inactive
Cc1ccc(/C=N/Nc2nncn2N)cc1	bovine MsrA act 8.5 | MsrA act confirm inactive
Cc1ccc(S(=O)(=O)Nc2ccc3[nH]c(=O)[nH]c3c2)c(C)c1	none
C[C@@H]1CN([C@H](C)CO)C(=O)CCCn2nncc2CO[C@@H]1CN(C)S(=O)(=O)c1ccc2c(c1)OCCCO2	bovine MsrA act 12 | MsrA act confirm inactive
O=C1C(Cl)=C(NCc2cccnc2)C(=O)c2ccccc21	bovine MsrA act 12 | MsrA act confirm 6.1
COc1ccc(-c2nc(SCc3ccc(C#N)cc3)[nH]c(=O)c2C#N)cc1	none
CNC(=O)c1[nH]nc2c1CCc1ccccc1-2	none
CCOc1ccc(OCCCC(=O)Nc2cc(Cl)ccc2-n2cncn2)cc1	none
COc1cc(/C=C/C(=O)OCC(=O)NNC(=O)c2cc(Cl)ccc2OC)ccc1O	none
Cc1cc(NS(=O)(=O)c2ccc(NC(=O)CCCC(=O)O)cc2)nc(C)n1	bovine MsrA act 8.2 | MsrA act confirm inactive
O=c1cc(N2CCC3(CC2)OCCO3)[nH]c(=O)n1C1CCCCC1	bovine MsrA act 9.6 | MsrA act confirm inactive
O=C(Nc1ccccc1Br)C1CCCN1S(=O)(=O)c1cccc2nsnc12 (configuration not stated)	bovine MsrA act 15 | MsrA act confirm inactive
O=c1c2ccc(F)cc2sn1-c1ccccc1	bovine MsrA act 13 | MsrA act confirm 8.0
Cc1ccc(C(=O)NCCNc2ccc([N+](=O)[O-])cc2C(F)(F)F)cc1	none
CC1CCCN(C2=C(NS(=O)(=O)c3ccc(Br)cc3)C(=O)c3ccccc3C2=O)C1 (configuration not stated)	bovine MsrA act 8.9 | MsrA act confirm inactive
Cc1ccc2nc(-c3ccco3)c(Cc3ccccc3C(F)(F)F)n2c1	none (no result: bovine MsrA act)
O=C1C=C(Nc2ccccc2O)c2ccccc2C1=O	bovine MsrA act 9.3 | MsrA act confirm 6.1
O=C(C[C@H]1C[C@@H]2c3cc(NS(=O)(=O)c4ccccc4)ccc3O[C@@H]2[C@H](CO)O1)N1CCOCC1	bovine MsrA act 14.5 | MsrA act confirm inactive
CC(C)Cn1c(N)c(C(=O)COC(=O)c2cc3ccccc3cc2O)c(=O)n(C)c1=O	none
COc1ccc(/C=N/Nc2ncnc(Cl)c2N)cc1OC	none
CCOC(=O)Cn1cc(-c2ccccc2)nn1	bovine MsrA act 8.3 | MsrA act confirm inactive
O=C(CCN1C(=O)COc2ccccc21)N1CCN(c2ccccn2)CC1	bovine MsrA act 21.1 | MsrA act confirm inactive
Cc1ccc(C(=O)CC(C(=O)O)n2cnc([N+](=O)[O-])n2)cc1 (configuration not stated)	bovine MsrA act 9.4 | MsrA act confirm inactive
CCOC(=O)Cn1nc(-c2ccccc2)ccc1=O	none
COc1cccc(SCc2noc(C(=O)NCCN(C)C)c2C(=O)NCCN(C)C)c1	none
COc1cccc(C(c2sc3ncnn3c2O)N2CC(C)OC(C)C2)c1 (configuration not stated)	bovine MsrA act 8.1 | MsrA act confirm inactive
O=c1cc(-c2ccccc2Cl)oc2cc(O)cc(O)c12	none
Cc1nc2c(nc1C)C(=O)c1ccccc1C2=O	bovine MsrA act 13.3 | MsrA act confirm 8.4
O=C(CSCc1ccc(Cl)cc1Cl)Nc1ccccc1C(=O)Nc1ccc(C(=O)O)cc1	none
O=C(COC(=O)c1ccc([N+](=O)[O-])s1)NC(c1ccccc1)c1ccccc1	bovine MsrA act 17 | MsrA act confirm 6.0
CCOc1ccc(CSC(=N)N)cc1	none
CS(=O)(=O)N1CCN(C(=O)c2ccc(Cl)s2)CC1	bovine MsrA act 16 | MsrA act confirm inactive
O=C(NCCNC(=O)c1ccc(-c2ccc(Cl)c(Cl)c2)o1)c1cnccn1	bovine MsrA act 10 | MsrA act confirm inactive
COc1cccc(-n2cn[nH]c2=S)c1	bovine MsrA act 7.8 | MsrA act confirm inactive
Cc1ccc(C(C)C)cc1OCC(=O)Nc1nnc(C2CC2)s1	none
Cc1cc(N2CCN(C/C=C/c3ccccc3)CC2)n2ncnc2n1	none
COc1ccc(NS(=O)(=O)c2ccc(-n3nnc4ccccc43)c([N+](=O)[O-])c2)cc1	none
O=C(NCCN1CCOCC1)/C(=C/c1ccc(Cl)cc1)NC(=O)c1ccccc1	none
O=C(Nc1n[nH]c(=S)s1)c1ccco1	bovine MsrA act 8.7 | MsrA act confirm inactive
CCN(CC)c1ccc2c(O)cc(=O)oc2c1	none
C#CCOCCOCCOCCNc1nc(N2CCN(C(=O)CCCCCCCCCCNC(=O)[C@@H](CCSC)n3cc(CCO)nn3)CC2)nc(N2CCN(C(=O)CCCCCCCCCCNC(=O)[C@H]([C@@H](C)CC)n3cc(CCCCN=C(N)N)nn3)CC2)n1	none (no result: MsrA inhibitor, rCAG RNA binder, sPLA2-III inh)
CCNC(=O)C1(C)CCCN(Cc2noc(-c3c(C)noc3C)n2)C1 (configuration not stated)	bovine MsrA act 9.2 | MsrA act confirm inactive
CN1C(=O)c2cc(NC(=O)Cc3ccccc3)ccc2OC[C@H]2O[C@H](CC(=O)O)CC[C@H]21	none (no result: MsrA inhibitor, bovine MsrA act)
CCN(CC)CC(=O)Nc1cccc2c1C(=O)c1ccccc1C2=O	none
COc1ccc(CNCCNC(=O)c2cccs2)c(OC)c1OC	bovine MsrA act 18 | MsrA act confirm inactive
CC(=O)Nc1ccc(S(=O)(=O)NC2=C(N3CCN(C)CC3)C(=O)c3ccccc3C2=O)cc1	bovine MsrA act 26 | MsrA act confirm inactive
Cc1cc(C)c(S(=O)(=O)c2ccccc2)c(OC(=O)c2cc(F)c(F)cc2Cl)n1	none
CC(NC(=O)c1cc(S(=O)(=O)N(C)C)ccc1Cl)C1CC2CCC1C2 (configuration not stated)	none
CC(C)NC(=O)N(C)C[C@@H]1OCc2cn(nn2)CCCC(=O)N([C@H](C)CO)C[C@H]1C	bovine MsrA act 13 | MsrA act confirm inactive
COc1ccc2c(c1)C1(Nc3ccccc3-c3nc4ccccc4n31)C(=O)N2 (configuration not stated)	bovine MsrA act 8.7 | MsrA act confirm inactive
O=C(/C=C/c1ccccc1)C1=C(O)C(=O)N(CCO)C1c1cccc([N+](=O)[O-])c1 (configuration not stated)	bovine MsrA act 9.9 | MsrA act confirm inactive
CC(C)(C)c1ccc(NC(=O)COC(=O)c2ccc([N+](=O)[O-])s2)cc1	bovine MsrA act 10 | MsrA act confirm 4.3
COc1ccc(/C=N/Nc2nnc(C)n2N)cc1OC(C)=O	bovine MsrA act 12 | MsrA act confirm inactive
CCCC(=O)N1CCCC1(C)C(=O)Nc1cc(OC)ccc1OC (configuration not stated)	none
COc1cc(/C=N/n2nnnc2N)ccc1OC(C)=O	none
O=S(=O)(/N=C(/Nc1ccccc1F)c1ccccc1)c1ccccc1	none
CNC(=O)c1ccc(Nc2nc(-c3ccccc3)nc3ccccc23)cc1	none
COc1ccc(C(=O)C[n+]2ccccc2C)cc1	none
COc1ccc(C2CC(Cn3cc(C#N)c(=O)n(C)c3=O)ON2C)cc1 (configuration not stated)	bovine MsrA act 9.3 | MsrA act confirm inactive

Compound activity from PubChem.
